In PubChem BioAssay (EPA / NIEHS) one finds outcome and AC50 data, which are given here for 32 molecules.

Each structure is given as a SMILES string. Records with an inconclusive call do not appear. The source made the active and inactive calls. Rule for the calls, unless noted: active = hit-call score of the fitted dose curve at least 0.9, where 1 is the maximum; inconclusive = response in the unintended direction; inactive = score below 0.9.

In one experiment the target is human Peroxisome Proliferator-activated Receptor alpha (PPARa), PPARA (gene 5465) (UniProt Q07869). Nature of the experiment: ATG_PPARa_TRANS: Attagene TRANS-FACTORIAL HepG2 Assay for human Peroxisome Proliferator-activated Receptor alpha (PPARa) (AID 2283001).
human Peroxisome Proliferator-activated Receptor alpha (PPARa), PPARA (gene 5465), sequence (Q07869 whole entry, looked up): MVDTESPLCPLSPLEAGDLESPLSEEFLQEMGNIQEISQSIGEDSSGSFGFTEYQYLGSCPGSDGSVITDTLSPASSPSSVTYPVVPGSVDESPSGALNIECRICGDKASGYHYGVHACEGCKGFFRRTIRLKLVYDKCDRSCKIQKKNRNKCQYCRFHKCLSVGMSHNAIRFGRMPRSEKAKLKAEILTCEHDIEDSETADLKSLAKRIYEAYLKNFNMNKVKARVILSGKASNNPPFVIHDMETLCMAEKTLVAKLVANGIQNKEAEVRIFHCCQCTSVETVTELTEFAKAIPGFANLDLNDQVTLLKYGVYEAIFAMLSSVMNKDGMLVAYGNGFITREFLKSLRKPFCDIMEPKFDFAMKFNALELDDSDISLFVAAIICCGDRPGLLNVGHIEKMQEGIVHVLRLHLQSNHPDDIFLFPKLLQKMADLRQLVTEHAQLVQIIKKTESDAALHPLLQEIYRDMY
Settings: not given
A digest of the protocol:
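Reporter transcripts from GAL4-UAS units in transfected HepG2 were quantified 24 h after dosing. Detection used reverse transcription, PCR, fluorescent primer extension and capillary electrophoresis, with DMSO as baseline.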
For the molecule `CC(C)C(=O)OCC(C)(C)C(OC(=O)C(C)C)C(C)C` (stereo unspecified), the call was inactive. For the molecule `Oc1ccc(Cl)cc1Cl`, the result was inactive. On to `C=CC(=O)NCNC(=O)C=C`, for which the molecule was called inactive. In the case of `Clc1ccc(C(Cl)(Cl)Cl)cc1`, the molecule was called inactive.

With `CCC(C)(c1ccc(O)cc1)c1ccc(O)cc1`, the call was inactive.

In the case of `CC(C)(O)C(=O)Nc1ccc([N+](=O)[O-])c(C(F)(F)F)c1`, the molecule was called inactive. For the molecule `O=C(NC(=O)c1cc(F)c(F)cc1Cl)Nc1cc(F)ccc1N1CCC(C(=O)O)CC1`, the molecule was called inactive. On to `O=C(N[C@H]1CN2CCC1CC2)c1cc2ccoc2cn1`, for which the molecule was called inactive.

A further experiment deals with human Peroxisome Proliferator-activated Receptor delta (PPARd), PPARD (gene 5467) (UniProt Q03181). Description: ATG_PPARd_TRANS: Attagene TRANS-FACTORIAL HepG2 Assay for human Peroxisome Proliferator-activated Receptor delta (PPARd) (AID 2283002).
human Peroxisome Proliferator-activated Receptor delta (PPARd), PPARD (gene 5467), sequence (Q03181 whole entry, looked up): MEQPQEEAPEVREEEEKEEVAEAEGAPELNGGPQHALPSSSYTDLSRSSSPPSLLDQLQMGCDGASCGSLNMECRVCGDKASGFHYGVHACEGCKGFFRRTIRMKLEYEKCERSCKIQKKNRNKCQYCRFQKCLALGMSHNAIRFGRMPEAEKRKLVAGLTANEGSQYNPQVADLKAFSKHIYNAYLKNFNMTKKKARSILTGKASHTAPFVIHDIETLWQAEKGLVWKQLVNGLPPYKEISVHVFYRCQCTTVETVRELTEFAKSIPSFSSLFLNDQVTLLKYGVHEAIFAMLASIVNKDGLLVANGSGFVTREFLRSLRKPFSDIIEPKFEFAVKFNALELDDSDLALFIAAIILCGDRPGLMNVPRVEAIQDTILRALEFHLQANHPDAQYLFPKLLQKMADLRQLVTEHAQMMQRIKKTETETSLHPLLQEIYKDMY
Settings: not given
A digest of the protocol: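 Transient HepG2 transfection (multiple GAL4-UAS RTUs, chimeric receptor-Gal4); 24 h dosing; total RNA → oligo(dT) RT → PCR → 6-FAM primer extension → HpaI cut → CE. Positive direction vs DMSO.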
For `Cc1ccccc1CO[C@@H]1C[C@@]2(C(C)C)CC[C@]1(C)O2`, the molecule was classed as inactive.

For the molecule `ClC1=C(Cl)[C@]2(Cl)[C@@H]3[C@@H]4C[C@@H]([C@H]5O[C@@H]45)[C@@H]3[C@@]1(Cl)C2(Cl)Cl`, the molecule was classed as inactive.

As for `c1cc2ccc3cccc4ccc(c1)c2c34`, the molecule was classed as inactive. On the same count and under the same terms, the value for `CCC(=O)O[C@H]1CC[C@H]2[C@@H]3CCC4=CC(=O)CC[C@]4(C)[C@H]3CC[C@]12C` was “inactive”. On the same count and under the same terms, with `C[C@]12CCC(=O)C=C1CC[C@@H]1[C@@H]2CC[C@@]2(C)[C@H]1CC[C@]2(C)O` the entry was “inactive”; with `CCOCCOC(C)=O`, “inactive”; with `CC(c1ccc(O)cc1)(c1ccc(O)cc1)c1ccc(O)cc1`, “inactive”. Turning to `C[C@]12CCC(=O)C=C1CC[C@@H]1[C@@H]2CC[C@]2(C)C(=O)CC[C@@H]12`, the molecule was called inactive.

On to `Oc1ccc(C(c2ccc(O)cc2)(C(F)(F)F)C(F)(F)F)cc1`, for which the call was inactive. Take `ClC1=C(Cl)[C@]2(Cl)[C@@H]3[C@@H](Cl)[C@H]4O[C@H]4[C@@H]3C1(Cl)C2(Cl)Cl`: the outcome was inactive. Regarding `O=S(=O)(O)C(F)(F)C(F)(F)C(F)(F)C(F)(F)C(F)(F)C(F)(F)F`, the outcome was inactive. As for `CC1=C2C[C@H]3[C@@H](CC=C4C[C@@H](O)CC[C@@]43C)[C@@H]2CC[C@]12O[C@@H]1C[C@H](C)CN[C@H]1[C@H]2C`, the molecule was classed as inactive. On to `CCOC(=O)C(O)(c1ccc(Cl)cc1)c1ccc(Cl)cc1`, for which the result was inactive. Still for that read-out and setting: with `CCOP(=S)(OCC)SCSC(C)(C)C` the entry was “inactive”. Turning to `CCC(C)(CC)c1cc(NC(=O)c2c(OC)cccc2OC)on1`, the molecule was classed as inactive.

Read-out in a further experiment: Intercellular Adhesion Molecule 1 (ICAM1), ICAM1 (gene 3383)
Nature of the experiment: BSK_3C_ICAM1: BioMAP Diversity Plus: 3C Assay for Intercellular Adhesion Molecule 1 (ICAM1) Biomarker Activity (AID 2283003; active = hit-call score of the fitted dose curve at least 0.9, where 1 is the maximum; inactive = score below 0.9). As to conditions: primary human endothelial cells (HUVEC); actives raise or lower the signal. A digest of the protocol: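 Human vascular endothelial primary cells, 3C conditions, 24 h treatment. ICAM-1 by ELISA.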
Regarding `Cc1ccccc1CO[C@@H]1C[C@@]2(C(C)C)CC[C@]1(C)O2`, the outcome was inactive. On the same count and under the same terms, with `ClC1=C(Cl)[C@]2(Cl)[C@@H]3[C@@H]4C[C@@H]([C@H]5O[C@@H]45)[C@@H]3[C@@]1(Cl)C2(Cl)Cl` the entry was “inactive”; with `c1cc2ccc3cccc4ccc(c1)c2c34`, “inactive”. On to `CC(C)C(=O)OCC(C)(C)C(OC(=O)C(C)C)C(C)C` (stereo unspecified), for which the result was inactive. With `Oc1ccc(Cl)cc1Cl`, the outcome was inactive. Consider `CN(C)c1nc(=O)n(C2CCCCC2)c(=O)n1C`, for which the result was inactive. As to `C=CC(=O)NCNC(=O)C=C`, the outcome was inactive. Take `CCC(=O)O[C@H]1CC[C@H]2[C@@H]3CCC4=CC(=O)CC[C@]4(C)[C@H]3CC[C@]12C`: the AC50 was 35.8 µM (active).

`C1CC2OC2CC1C1CO1` (stereo unspecified): the result was inactive. With `CCSC(=O)N(CC)C1CCCCC1`, the result was inactive. Still for that read-out and setting: the value for `C[C@]12CCC(=O)C=C1CC[C@@H]1[C@@H]2CC[C@@]2(C)[C@H]1CC[C@]2(C)O` was “inactive”. Same read-out and setting: the value for `Cc1cccc(C)c1N` was “inactive”; that for `Clc1ccc(C(Cl)(Cl)Cl)cc1` was “inactive”. Still for that read-out and setting: the value for `CCC(C)(c1ccc(O)cc1)c1ccc(O)cc1` was “inactive”; that for `CCOCCOC(C)=O` was “inactive”; that for `N#Cc1ccc(N(CC(N)=O)CC(F)(F)F)cc1C(F)(F)F` was “inactive”.

`CC(c1ccc(O)cc1)(c1ccc(O)cc1)c1ccc(O)cc1`: the result was inactive. Take `CCCN(CCC)N=O`: the result was inactive.

`C[C@]12CCC(=O)C=C1CC[C@@H]1[C@@H]2CC[C@]2(C)C(=O)CC[C@@H]12`: the outcome was inactive. Regarding `CO/C=C(/C(=O)OC)c1ccccc1COc1cccc(C(F)(F)F)n1`, the result was inactive. On to `Oc1ccc(C(c2ccc(O)cc2)(C(F)(F)F)C(F)(F)F)cc1`, for which the AC50 is 38.3 µM (active).

For `ClC1=C(Cl)[C@]2(Cl)[C@@H]3[C@@H](Cl)[C@H]4O[C@H]4[C@@H]3C1(Cl)C2(Cl)Cl`, the result was inactive. As to `O=S(=O)(O)C(F)(F)C(F)(F)C(F)(F)C(F)(F)C(F)(F)C(F)(F)F`, the result was inactive. `C=CC(N)=O`: the result was inactive. `Cc1cccc([N+](=O)[O-])c1`: the outcome was inactive.

Take `CC1=C2C[C@H]3[C@@H](CC=C4C[C@@H](O)CC[C@@]43C)[C@@H]2CC[C@]12O[C@@H]1C[C@H](C)CN[C@H]1[C@H]2C`: the outcome was inactive.

As for `CCOC(=O)C(O)(c1ccc(Cl)cc1)c1ccc(Cl)cc1`, the AC50 is 37.9 µM (active). Take `CC(C)(O)C(=O)Nc1ccc([N+](=O)[O-])c(C(F)(F)F)c1`: the outcome was inactive.
